This is part of a sample that, as a whole, favours compounds with a hit. Of some 79,000 tested, about 15% had one in any assay. Values without a mark were called inactive. The source made the active and inactive calls. No stated cut-off is given here; in the data, active means growth inhibition above about 70%; inactive means the rest.
Experiment: NCI Yeast Anticancer Drug Screen. Data for the bub3 strain (AID 167)
Conditions: S. cerevisiae bub3 mutant strain, at 50.0 µM, active compounds read high
Procedure, shortened: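 Compounds were applied to a genetically altered yeast strain carrying a cell-cycle control defect. Growth inhibition was scored against vehicle-treated controls.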

Point of comparison: `O=[N+]([O-])C(/C=N/Nc1ccccc1)/C=N/Nc1ccccc1`, growth inhibition -24.6%. Against it:
- C[N+](C)(C)C12CCCC1S(=O)(=O)C2 (stereo not given) — higher, -7.45%
- CCc1nc(N)nc(N)c1-c1ccc(Cl)c(NC(C)=O)c1 — higher, 6.6%
- Nc1nc(Cl)cc(NCC(O)CO)n1 (stereo not given) — higher, -0.25%
- NCCC(=O)NCCSSCCNC(=O)CCN — higher, 6.8%
- COC(=O)OC(C#N)c1cccc([N+](=O)[O-])c1 (stereo not given) — higher, -3.9%
- O=C1S/C(=C2\C(=O)N(CN3CCCCC3)c3ccc(Br)cc32)C(=O)N1CN1CCCCC1 — higher, -1.6%
- c1ccc2c(c1)ncc1cc3c(cc12)[nH]c1ccccc13 — higher, -10.4%
- CC1CN(c2ccc(Cl)cc2)CC(C)(C)OC(=O)O1 (stereo not given) — higher, 5.45%
- CCOC(=O)Nn1c(C)nnc1CC#N — higher, 0.65%
- N=c1oc2ccc([N+](=O)[O-])cc2cc1C(=O)NCc1ccccc1 — lower, -35.5%
- CCNC(=O)NCCN1CCOCC1 — higher, 7.05%
- O=C1CSC(/C(=C/c2ccccc2)c2nc3ccccc3[nH]2)=N1 — higher, -1.6%
- COc1ccc(N(C)S(=O)(=O)c2ccccc2)cc1 — higher, 0.1%
- COC(=O)CC1(CC(=O)O)SCCS1 — higher, 13.5%
- CCOC(=O)C(=CC(CC)CC)C(=O)OCC — higher, -16.2%
- CC(=O)ON(C(=O)c1ccccc1)c1ccccc1 — higher, 7.05%
- CCCCCCCCSC(SCCCCCCCC)=C1C(=O)N(c2ccccc2)N=C1C — lower, -28.1%
- CCNC(=S)NCCc1c[nH]c2ccccc12 — higher, 2.55%
- O=C(CSc1nnc(Cc2ccccc2)o1)Nc1cccc([N+](=O)[O-])c1 — higher, -8.4%
- C/C(=N\NC(N)=S)c1cc(C)c(C)cc1C — higher, -7.95%
- CCSc1cccc(C(=O)O)c1 — higher, -22.9%
- NC(=S)N/C=C(/c1ccc(Cl)cc1Cl)S(=O)(=O)Cc1ccc(Cl)cc1Cl — higher, 0.2%
- C=C(C)C1Cc2c(cc(O)c3c(=O)c4c(oc23)C(O)Oc2cc(OC)c(OC)cc2-4)O1 (stereo not given) — higher, 2.85%
- CCCCNc1ccc(Cl)cc1 — higher, -15.5%
- O=C1CSC(c2cccnc2)N1CCN1C(=O)CSC1c1cccnc1 (stereo not given) — higher, -1.6%
- Cc1[nH]c(=O)nc(CC(O)(c2ccccc2)c2ccccc2)c1-c1ccccc1 — higher, -6.05%
- C[Si](C)(C)OC=C1CCCCC1 — higher, -21.4%
- N#CCC(=O)N/N=C/c1ccccc1 — higher, -5.85%
- Cc1c(C(=O)CC(=O)C(=O)Nc2c(C(C)C)cccc2C(C)C)[n+](=O)c2ccccc2n1[O-] — higher, 29.8%
- CC(C)(C(=O)Cc1ccccc1)c1ccccc1 — higher, 0.2%
- Cc1nnc2n(c1=O)CCCN2C — higher, 15.8%
- CC1(C)C2CCC1(C)C(NC(N)=O)C2 (stereo not given) — higher, 2.3%
- CCOC1CCC(C(=O)CC)C(C#N)(C#N)C1(C#N)C#N (stereo not given) — higher, 11.8%
- NS(=O)(=O)c1ccc(NC(=S)/N=C/c2c(O)c3ccccc3oc2=O)cc1 — higher, -10.4%
- CC(c1ccccc1)C(C)c1ccccc1 (stereo not given) — higher, 7.6%
- Cc1cccc(Cl)c1NC(=O)c1cccc([N+](=O)[O-])c1 — higher, 32.4%
- CCCCCCCN1C=CCC(S(=O)(=O)N2CCOCC2)=C1 — higher, -16.8%
- CCc1cnc(N)nc1N — higher, 0.95%

With `CC(C)(C)CC(C)(C)c1c(O)cc(O)cc1Cl` the growth inhibition was 99.2% (active).

Experiment: NCI Yeast Anticancer Drug Screen. Data for the mlh1 rad18 strain (AID 175)
Conditions: S. cerevisiae mlh1 rad18 strain growth inhibition; at 50.0 µM; active compounds read high
Procedure, shortened: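 Yeast w/ defined DNA-repair lesions; compound exposure; growth vs vehicle controls → % inhibition.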

Point of comparison: `CCSc1cccc(C(=O)O)c1`, growth inhibition -7.8%. Against it:
- C[N+](C)(C)C12CCCC1S(=O)(=O)C2 (stereo not given) — higher, 16.6%
- CCc1nc(N)nc(N)c1-c1ccc(Cl)c(NC(C)=O)c1 — higher, 1.95%
- Nc1nc(Cl)cc(NCC(O)CO)n1 (stereo not given) — higher, -2.55%
- NCCC(=O)NCCSSCCNC(=O)CCN — higher, 15.1%
- COC(=O)OC(C#N)c1cccc([N+](=O)[O-])c1 (stereo not given) — higher, 9%
- O=C1S/C(=C2\C(=O)N(CN3CCCCC3)c3ccc(Br)cc32)C(=O)N1CN1CCCCC1 — higher, 22.2%
- c1ccc2c(c1)ncc1cc3c(cc12)[nH]c1ccccc13 — higher, 26.6%
- CC1CN(c2ccc(Cl)cc2)CC(C)(C)OC(=O)O1 (stereo not given) — higher, -2.5%
- CCOC(=O)Nn1c(C)nnc1CC#N — higher, 18.7%
- N=c1oc2ccc([N+](=O)[O-])cc2cc1C(=O)NCc1ccccc1 — lower, -71.8%
- CCNC(=O)NCCN1CCOCC1 — higher, -2%
- O=C1CSC(/C(=C/c2ccccc2)c2nc3ccccc3[nH]2)=N1 — higher, -0.25%
- COc1ccc(N(C)S(=O)(=O)c2ccccc2)cc1 — higher, 15.8%
- COC(=O)CC1(CC(=O)O)SCCS1 — lower, -8.25%
- CCOC(=O)C(=CC(CC)CC)C(=O)OCC — higher, -0.85%
- CC(=O)ON(C(=O)c1ccccc1)c1ccccc1 — higher, 12.1%
- CCCCCCCCSC(SCCCCCCCC)=C1C(=O)N(c2ccccc2)N=C1C — lower, -13%
- CCNC(=S)NCCc1c[nH]c2ccccc12 — lower, -36.6%
- O=C(CSc1nnc(Cc2ccccc2)o1)Nc1cccc([N+](=O)[O-])c1 — lower, -17%
- C/C(=N\NC(N)=S)c1cc(C)c(C)cc1C — higher, 65.8%
- NC(=S)N/C=C(/c1ccc(Cl)cc1Cl)S(=O)(=O)Cc1ccc(Cl)cc1Cl — higher, 9.7%
- C=C(C)C1Cc2c(cc(O)c3c(=O)c4c(oc23)C(O)Oc2cc(OC)c(OC)cc2-4)O1 (stereo not given) — higher, 16.9%
- CCCCNc1ccc(Cl)cc1 — lower, -15.6%
- O=C1CSC(c2cccnc2)N1CCN1C(=O)CSC1c1cccnc1 (stereo not given) — higher, 19.4%
- Cc1[nH]c(=O)nc(CC(O)(c2ccccc2)c2ccccc2)c1-c1ccccc1 — lower, -26.1%
- C[Si](C)(C)OC=C1CCCCC1 — higher, 9.7%
- N#CCC(=O)N/N=C/c1ccccc1 — higher, 9.4%
- Cc1c(C(=O)CC(=O)C(=O)Nc2c(C(C)C)cccc2C(C)C)[n+](=O)c2ccccc2n1[O-] — higher, 36%
- CC(C)(C(=O)Cc1ccccc1)c1ccccc1 — lower, -11.3%
- Cc1nnc2n(c1=O)CCCN2C — higher, 13.4%
- CC1(C)C2CCC1(C)C(NC(N)=O)C2 (stereo not given) — higher, 10.5%
- CCOC1CCC(C(=O)CC)C(C#N)(C#N)C1(C#N)C#N (stereo not given) — higher, 7.8%
- NS(=O)(=O)c1ccc(NC(=S)/N=C/c2c(O)c3ccccc3oc2=O)cc1 — higher, 12.6%
- CC(c1ccccc1)C(C)c1ccccc1 (stereo not given) — lower, -8.65%
- Cc1cccc(Cl)c1NC(=O)c1cccc([N+](=O)[O-])c1 — higher, 46.4%
- CCCCCCCN1C=CCC(S(=O)(=O)N2CCOCC2)=C1 — higher, -2%
- CCc1cnc(N)nc1N — higher, 0.65%
- O=[N+]([O-])C(/C=N/Nc1ccccc1)/C=N/Nc1ccccc1 — lower, -10.9%

In the case of `CC(C)(C)CC(C)(C)c1c(O)cc(O)cc1Cl`, the growth inhibition is reported as 99.2% (active).
